A selection: hits, their analogues and other compounds. The true share with any hit is near 6.3%.
Fluor 339 460: intrinsic fluorescence of library compounds, ex339/em460 – biochemical, MLSMR library, data from DPM-DC assay, artefact control, profiling panel. AID 709. 65,000 tested, 5.5% active. compound autofluorescence, ex339/em460 nm, NADH buffer; hits give high values; 1 = no-compound wells, NADH background. fluorescence fold increase at 10 µM;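 active = at 10 µM, mean starting fluorescence two-fold or more over control wells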;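 note: signal is the first read of a kinetic run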
NADH enzymes: blocks coupling enzymes of NAD/NADH assays. coupled PK/LDH NADH assays, four targets. IC50, µM (highest dose often 10 µM), for inactives: at the highest dose inhibition. 65,000 tested, 0.02% active. AID 774;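 active = single-dose screening hits from any of four coupled enzyme assays that gave an IC50 when retested across doses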;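 note: the DPM-DC format reads NADH fluorescence rather than 340 nm absorbance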
Spn DPM-DC inh: blocks S. pneumoniae diphosphomevalonate decarboxylase. purified DPM-DC, PK/LDH coupled NADH fluorescence. calls only at 10 µM. 65,000 tested, 0.49% active. AID 556;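 active = the 320 compounds with the highest percent inhibition in the single-dose primary screen, excluding strongly autofluorescent ones, cut at about 32% in these data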;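 note: kinetic rate of NADH fluorescence loss reporting ADP formed by the decarboxylase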
PMK inhibit: blocks S. pneumoniae phosphomevalonate kinase; purified PMK, PK/LDH-coupled NADH absorbance 340 nm; inhibition, % at 10 µM; 65,000 tested, 0.49% active;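 active = top-ranked compounds by inhibition in the single 10 µM screen, taking a fixed number of the strongest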;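 note: 0% = full reaction with DMSO carrier and 100% = background rate without enzyme reaction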
A340 absorber: absorbance at 340 nm | compound absorbance at 340 nm, fold over control | fold change at 10 µM | 65,000 tested, under 10 active;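 active = at 10 µM dose, initial 340 nm absorbance at least 2 fold that of control wells; inactive = change under 2 fold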;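 note: initial absorbance extrapolated from kinetic A340 decline of NADH oxidation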
Spn MK inh: S. pneumoniae mevalonate kinase inhibition; purified MK, PK/LDH-coupled NADH absorbance 340 nm; inhibition, % at 10 µM; 65,000 tested, 0.48% active; AID 555;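 active = ranked among the strongest by inhibition in the single 10 µM screen, a fixed top-ranked set picked for dose follow-up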
Active calls of the source: *; i = inactive; . = no result shown.

SMILES | Fluor 339 460 | NADH enzymes | Spn DPM-DC inh | PMK inhibit | A340 absorber | Spn MK inh
C=CCn1c(-c2cccs2)nc2nc3ccccc3nc21 | 1.39 | 1.0% | . | 13.0 | 1.02 | 0.0
COc1ccc(C(=O)c2oc3ccccc3c2N)cc1 | 1.49 | 9.0% | i | 0.0 | 1.08 | 10.0
COc1cccc2cc(-c3cn4cccc(C)c4n3)c(=O)oc12 | 1.69 | 0.0% | i | 0.0 | 1.08 | 0.0
Cc1c(NC(=O)COC(=O)Cc2ccc(Cl)cc2)c(=O)n(-c2ccccc2)n1C | 1.08 | 6.0% | i | 11.0 | 0.98 | 6.0
COc1cccc(C(=O)Nc2nnc(-c3ccc(Cl)cc3)o2)c1 | 1.28 | 5.0% | i | 6.0 | 1.09 | 0.0
Cc1cccc(NC(=O)CCCCCN2C(=O)c3ccccc3C2=O)n1 | 1.05 | 2.0% | i | 11.0 | 1 | 3.0
Cn1c(NCCCO)nc2c(c1=O)C1(CCCCC1)Cc1ccccc1-2 | 3.84* | 9.0% | . | 11.0 | 1.1 | 7.0
Cn1c2ccccc2c2ncn(Cc3ccco3)c(=O)c21 | 2.92* | 11.0% | i | 10.0 | 1.05 | 8.0
COc1ccc(-c2ccc(-c3noc(-c4ccccc4F)n3)c(OC)n2)cc1 | 3.7* | 7.0% | . | 7.0 | 1.08 | 7.0
COC(=O)COc1ccc2occ(C(C)=O)c2c1 | 1.07 | 4.0% | i | 9.0 | 1.06 | 4.0
Cc1csc(NC(=O)C2CCC(C)(C(=O)O)C2(C)C)n1 (stereo not given) | 1.08 | 11.0% | i | 29.0* | 1 | 5.0
O=C(CN(C(=O)CNS(=O)(=O)c1ccccc1)C1CCCC1)NCc1ccco1 | 1 | 8.0% | i | 25.0* | 0.99 | 0.0
CC(C)Cn1c(=O)c(C2=NS(=O)(=O)c3ccccc3N2)c(O)c2ccccc21 | 1.91 | 5.0% | . | 13.0 | 1.02 | 19.0
COc1ccc2cc3cc(C(=O)NCCN4CCc5ccccc5C4)oc3nc2c1 | 5.11* | 6.0% | . | 8.0 | 1.08 | 3.0
OCC#Cc1cnc2ccccc2c1 | 1.18 | 11.0% | i | 10.0 | 1.05 | 10.0
COc1ccc(C2Nc3ccccc3C(=O)N2Cc2ccco2)cc1COc1ccc(NC(C)=O)cc1 (stereo not given) | 3.8* | 1.0% | . | 1.0 | 1.08 | 0.0
O=C(c1cc2c(s1)-c1ccccc1OC2)N1CCCC1 | 2.17* | 6.0% | . | 2.0 | 1.16 | 9.0
COc1ccc(-c2c3c(=O)n(C)c(=O)n(C)c3cn2-c2cc(OC)ccc2OC)cc1 | 3.68* | 12.0% | . | 12.0 | 1.02 | 11.0
COc1ccccc1OCc1nc2c3c(-c4ccccc4)c(-c4ccccc4)oc3ncn2n1 | 3.24* | 2.0% | . | 1.0 | 1.16 | 2.0
CCCC(=O)Nc1ccc2oc(-c3ccc(OC)c(Br)c3)nc2c1 | 3.67* | 9.0% | . | 11.0 | 1.03 | 7.0
Cc1cc2c(cc1C)NC(c1c(C)n(C)n(-c3ccccc3)c1=O)C1=C(CC(C)(C)CC1=O)N2 (stereo not given) | 2.57* | 6.0% | i | 3.0 | 1.06 | 7.0
O=C(NCCN1CCN(c2ccccc2F)CC1)C1CCCN(S(=O)(=O)c2cnc[nH]2)C1 (stereo not given) | 1.09 | 8.0% | i | 12.0 | 0.99 | 11.0
O=C1CCNc2cc3ccccc3cc21 | 2.02* | 3.0% | . | 0.0 | 1.01 | 9.0
Fc1ccc(-c2cc3nc(-c4ccccc4)cc(N4CCOCC4)n3n2)cc1 | 2.11* | 8.0% | . | 16.0 | 1.05 | 0.0
Cc1nnc(NC(=O)c2ccco2)s1 | 1 | 2.0% | i | 4.0 | 1 | 7.0
SMILES | Fluor 339 460 | NADH enzymes | Spn DPM-DC inh | PMK inhibit | A340 absorber | Spn MK inh
CCOC(=O)c1[nH]cc(-c2ccccc2)c1N1CCOCC1 | 1.04 | 5.0% | i | 15.0 | 0.99 | 10.0
O=C(Nc1ccc2oc(-c3ccccc3Cl)nc2c1)c1cncc(Br)c1 | 1.37 | 4.0% | i | 11.0 | 1.01 | 0.0
CC(C)OCCCNc1ncnc2c1[nH]c1ccccc12 | 2.65* | 11.0% | i | 14.0 | 1.07 | 11.0
O=C(CCCn1c(SCC(=O)c2ccc(O)c(O)c2)nc2ccccc2c1=O)NCC1CCCO1 (stereo not given) | 1.03 | 6.0% | i | 15.0 | 1.09 | 4.0
O=C(O)CCn1c(-c2ccccc2)cc2c1CCCC2=O | 1.05 | 3.0% | i | 7.0 | 1.06 | 3.0
COc1ccccc1NC(=O)c1oc2ccccc2c1NC(=O)c1cc(OC)c(OC)c(OC)c1 | 3.24* | 1.0% | . | 3.0 | 1.01 | 0.0
CCC(C)Sc1nnc(Cc2cc(=O)[nH]c(=O)[nH]2)n1-c1ccc(F)cc1 (stereo not given) | 1.08 | 4.0% | i | 7.0 | 1.06 | 6.0
COc1ccc2[nH]c(C)c(CN3CCC(C)CC3)c(=O)c2c1 | 1.73 | 4.0% | i | 0.0 | 1.11 | 0.0
